Source: PubChem BioAssay AID1159580 (chemical genetic matrix, 2015)
About 2,000 (36%) of roughly 5,500 compounds were called active. Roughly 18% stayed inconclusive and do not appear here. Rule as the data show it: active = normalized growth mostly below about 0.91 (no sharp cut-off); inconclusive = no clear call, values can overlap the other calls; inactive = mostly above about 0.92. Some of the results follow.

Assay: chemical genetic growth profiling, strain panel (AID 1159580);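 also: tested at 20 µM; growth read once vehicle control cultures reached saturation at 30 °C; 1 = growth at the plate median or of vehicle wells; lower values mean less growth of the strain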
Details: S. cerevisiae deletion strains, growth OD

Measured: normalized growth

CC(=O)Oc1c2c(c3c(c1CC=C(C)C)O[C@]14C(=C[C@@H]5CC1C(C)(C)OC4(C/C=C(\C)C(=O)O)C5=O)C3=O)OC(C)(CCC=C(C)C)C=C2 (some centres not stated)
inactive: locus YAL021C, strain ccr4, hits give low values 1 | locus YAL026C, strain drs2, hits give low values 0.979 | locus YAL030W, strain snc1, hits give low values 0.976 | locus YBL061C, strain skt5, hits give low values 0.949 | locus YBR009C, strain hhf1, hits give low values 0.958 | locus YBR023C, strain chs3, hits give low values 0.964 | locus YBR171W, strain sec66, hits give low values 0.974 | locus YBR231C, strain swc5, hits give low values 0.94 | locus YBR279W, strain paf1, hits give low values 0.961 | locus YCL011C, strain gbp2, hits give low values 0.988 | locus YCL016C, strain dcc1, hits give low values 0.987 | locus YCL061C, strain MRC1, hits give low values 0.98 | locus YCL069W, strain vba3, hits give low values 0.984 | locus YCR088W, strain abp1, hits give low values 0.985 | locus YDL005C, strain med2, hits give low values 0.968 | locus YDL040C, strain nat1, hits give low values 0.977 | locus YDR001C, strain nth1, hits give low values 0.985 | locus YDR069C, strain doa4, hits give low values 0.977 | locus YDR159W, strain sac3, hits give low values 0.87 | locus YDR195W, strain ref2 1.01 | locus YDR297W, strain sur2, hits give low values 0.959 | locus YDR334W, strain swr1, hits give low values 0.976 | locus YDR335W, strain msn5, hits give low values 0.997 | locus YEL003W, strain gim4, hits give low values 0.96 | locus YEL037C, strain rad23, hits give low values 0.995 | locus YEL061C, strain CIN8 (second series), hits give low values 0.984 | locus YER015W, strain faa2, hits give low values 0.973 | locus YER016W, strain bim1, hits give low values 0.971 | locus YER111C, strain swi4, hits give low values 0.981 | locus YER155C, strain BEM2 (second series), hits give low values 0.922 | locus YFR010W, strain ubp6, hits give low values 0.973 | locus YGL167C, strain pmr1, hits give low values 0.973 | locus YGL173C, strain kem1, hits give low values 0.939 | locus YGL227W, strain vid30, hits give low values 0.981 | locus YGL240W, strain doc1, hits give low values 0.951 | locus YGL253W, strain hxk2, hits give low values 0.967 | locus YHR013C, strain ard1, hits give low values 0.875 | locus YHR027C, strain rpn1, hits give low values 0.98 | locus YHR142W, strain chs7, hits give low values 0.991 | locus YJL092W, strain hpr5, hits give low values 0.988 | locus YJL095W, strain BCK1 (second series), hits give low values 0.971 | locus YJL115W, strain asf1, hits give low values 0.982 | locus YJL129C, strain trk1, hits give low values 0.89 | locus YJL154C, strain vps35, hits give low values 0.992 | locus YJL164C, strain tpk1, hits give low values 0.986 | locus YJL166W, strain qcr8, hits give low values 0.937 | locus YJL187C, strain SWE1, hits give low values 0.972 | locus YKL160W, strain elf1, hits give low values 0.957 | locus YKR026C, strain gcn3, hits give low values 0.983 | locus YKR091W, strain srl3, hits give low values 0.984 | locus YLL001W, strain dnm1, hits give low values 0.945 | locus YLL026W, hits give low values 0.968 | locus YLL041C, strain sdh2, hits give low values 0.983 | locus YLR027C, strain aat2, hits give low values 0.948 | locus YLR221C, strain rsa3, hits give low values 0.947 | locus YLR258W, strain gsy2, hits give low values 0.994 | locus YLR262C, strain YPT6 (second series), hits give low values 0.874 | locus YLR320W, strain mms22, hits give low values 0.899 | locus YLR342W, strain FKS1, hits give low values 0.963 | locus YLR357W, strain rsc2, hits give low values 1.01 | locus YLR370C, strain arc18, hits give low values 0.958 | locus YLR384C, strain iki3, hits give low values 0.964 | locus YML120C, strain ndi1, hits give low values 0.985 | locus YMR058W, strain fet3, hits give low values 0.991 | locus YMR125W, strain sto1, hits give low values 0.992 | locus YMR129W, hits give low values 0.97 | locus YMR205C, strain PFK2, hits give low values 0.878 | locus YMR231W, strain pep5, hits give low values 0.984 | locus YNL209W, strain ssb2, hits give low values 0.982 | locus YNL248C, strain rpa49, hits give low values 0.973 | locus YNL322C, strain KRE1 (second series), hits give low values 1 | locus YNR049C, strain mso1, hits give low values 0.982 | locus YOR001W, strain rrp6, hits give low values 0.915 | locus YOR070C, strain gyp1, hits give low values 0.957 | locus YOR080W, strain dia2, hits give low values 0.979 | locus YOR083W, strain WHI5, hits give low values 0.99 | locus YOR106W, strain vam3, hits give low values 0.98 | locus YOR265W, strain rbl2, hits give low values 0.979 | locus YOR270C, strain vph1, hits give low values 0.808 | locus YOR290C, strain snf2, hits give low values 0.989 | locus YPL078C, strain atp4, hits give low values 1.01 | locus YPL106C, strain sse1, hits give low values 0.984 | locus YPL240C, strain hsp82, hits give low values 0.984
active: locus YDR137W, strain rgp1, hits give low values 0.775 | locus YDR392W, strain spt3, hits give low values 0.547 | locus YNL071W, strain lat1, hits give low values 0.878 | locus YPL051W, strain arl3, hits give low values 0.914
